Measured values reported in ChEMBL document CHEMBL4513216, “Probing the Open Global Health Chemical Diversity Library for Multistage-Active Starting Points for Next-Generation Antimalarials” (ACS Infect Dis, 2020).
Screen size: about 69,000 compounds; about 8,600 (12%) showed an effect of 50% or more. The full list was thinned out, with strong results kept by preference.

Each compound was assayed on Plasmodium berghei (assay: Screen against P. berghei liver stage (PbLuc), transformed with Luciferase, at 10uM). Settings: tested at 10 uM.
Type: functional, HepG2

Row | SMILES | INHIBITION
1 | Cc1cc(O)c(OCC(=O)Nc2nccs2)cn1 | -18%
2 | Cn1cc(CN2CCCN(C(=O)c3sccc3C#N)CC2)cn1 | -5.25%
3 | COc1ccc(-c2n[nH]c(C)c2CC(=O)NCCN2CCOCC2)cc1 | 29.3%
4 | CSc1ccc(C(=O)N2CC(=O)N(Cc3ccccc3)CC(O)C2)cc1 (stereo not given) | -42.1%
5 | O=S(=O)(NCC1CCCN(Cc2ccccc2F)C1)C1CC1 (stereo not given) | 11.5%
6 | CN(CCc1ccncc1)CCc1nccs1 | 79.5%
7 | COc1cccc(N2C(=O)CC3(CCNCC3)C2=O)c1 | 22.3%
8 | COc1ccccc1CN(Cc1nc(Cc2ccccc2)no1)C1CC1 | 21.3%
9 | CS(=O)(=O)c1ccc(OCCCN2CCc3cncnc3C2)cc1 | 31.2%
10 | COc1ccc(OC)c(Sc2ncccc2C(=O)NCC2CC2)c1 | 23.3%
11 | O=C(Nc1ccc(N2CCOCC2)nc1)N1CCc2sccc2C1 | -17.9%
12 | CC(=O)N1CCC(c2cncc(N3CCC(O)C3)n2)CC1 (stereo not given) | 23.9%
13 | Clc1ccc(CN2CCCCC2Cn2cncn2)c2ncccc12 (stereo not given) | 40.65%
14 | Cc1ccoc1CNCc1nnc2n1CCCC2C(F)(F)F (stereo not given) | 47.4%
15 | CC(=O)N1C[C@H]2CCCN(S(=O)(=O)c3ccc(Cl)s3)[C@H]2C1 | 3.48%
16 | COc1nc2ccccc2cc1C1CC(=O)Nc2n[nH]c(C3CCC3)c21 (stereo not given) | -1.7%
17 | c1ccc(NCCn2cc(C3CCCNC3)nn2)cc1 (stereo not given) | 56.6%
18 | O=C(O)C1CCCN1c1nc(-c2ccc(Cl)cc2)cc(C(F)(F)F)n1 (stereo not given) | 26.7%
19 | CCNC(=O)[C@@H]1C[C@H](N)CN1Cc1ccc(-c2cc[nH]n2)o1 | 61.9%
20 | c1cc(N2CCC3(COCc4cnc(NCC5CC5)nc43)C2)ncn1 (stereo not given) | 31.7%
21 | O=C(c1nn[nH]c1Nc1ccc(Cl)cc1)N1CCSCC1 | 11.8%
22 | Cc1cccc(CN2C[C@@H]3COC[C@]3(CNC(=O)C3CC3)C2)c1 | 35.8%

Row | SMILES | INHIBITION
23 | O=c1c2cnc(N3CCCCC3)nc2ccn1-c1ccccc1F | -2.04%
24 | Cc1ccc(C(=O)N2CC[C@@]3(O)CCN(C(=O)N(C)C)C[C@H]3C2)cc1Cl | 62.8%
25 | CCn1ccnc1CN(C)c1cc(C2CCCNC2)nc(C)n1 (stereo not given) | 4.41%
26 | Cc1ccc(C)c(OCC(O)Cn2ncc3cnn(C)c(=O)c32)c1 (stereo not given) | -28.9%
27 | O=C(NS(=O)(=O)c1ccc(Cl)cc1F)c1cccc2c1OCCO2 | 50%
28 | O=C(O)c1cc2c(nc1-c1ccsc1)CCN(C(=O)C1CC1)CC2 | 40.8%
29 | CCOCCCNC(=O)C1CCC(=O)N(CCc2ccc(Cl)cc2)C1 (stereo not given) | 16.3%
30 | Cc1nc2c(c(C)c1CC(=O)NCc1ccc(F)cc1)c(=O)[nH]n2C | -12.1%
31 | Cc1cc(CN2CCCC2)cc(Oc2ccc(C(F)(F)F)cn2)c1 | 61.9%
32 | CC(C)Oc1ncnc2c1CCN(Cc1cccs1)CC2 | 40.7%
33 | CNc1cccc(C2CCCN(Cc3ncc[nH]3)C2)n1 (stereo not given) | 15.9%
34 | CCOc1cccc(C2CC(=O)NCc3nc(N4CCCC4)sc32)c1 (stereo not given) | 56.5%
35 | CCN(CC)c1nc2ccsc2c(=O)n1CCC(=O)NCc1cccs1 | 30.2%
36 | CN1[C@@H](C(=O)NCC2CC2)C[C@@H]2CN(Cc3ccsc3)C[C@@H]21 | -9.74%
37 | CCn1c(CN(C)Cc2cnc(C)s2)nc2c(F)cccc21 | 37.8%
38 | Cc1noc(C(C)C)c1C(=O)NCCN1CCCCCC1=O | 11.6%
39 | CCCc1cc(CNC2CCN(c3cc(C)nc(N)n3)CC2)on1 | 71.1%
40 | Cn1ccnc1CN1CCC2(CC1)COCCN(c1ncccn1)C2 | 62.3%
41 | CNc1cc2c(nn1)CCN(C(=O)c1ccccc1-n1cccn1)C2 | 36.8%
42 | Cc1nc(C)n(CC2CCCN(CCOc3cccc(F)c3)C2)n1 (stereo not given) | 48.4%
43 | CCn1nc2c(cc1=O)CN(Cc1nc3ccccc3o1)CC2 | 8.24%
44 | CC(C)N1CCC(Cc2cc(-c3ccccc3C(=O)O)ncn2)CC1 | 18.8%

Row | SMILES | INHIBITION
45 | COc1ccc(Cl)cc1S(=O)(=O)N1C[C@H]2CC[C@@H](C1)N(C)C2=O | 48.9%
46 | COc1ccc2cc(C3CN(C(=O)N(C)C)CCO3)ccc2c1 (stereo not given) | 85.4%
47 | Cn1c2ncccc2c(=O)n1CC(=O)NCCc1c(F)cccc1F | 39.6%
48 | CNC(=O)c1nc2c(s1)CCN(C(=O)c1cccnc1)CC2 | -10.4%
49 | CCN1CCC(CC(=O)NCc2cc(C)nn2C)CC1 | -6.59%
50 | Cc1cc(NCCc2cnccn2)nc(-c2ccccc2O)n1 | 17.5%
51 | O=C1CCCN1CCCC(=O)N1CCC2(CC1)[C@H](O)C[C@@H]2O | 9.56%
52 | Cc1ncc(CN2CCOCC2)c2cc(C(=O)c3ccc(Br)cc3)oc12 | -21.8%
53 | Cc1cc(CN2CCC(C3Nc4ccccc4S(=O)(=O)N3)CC2)oc1C (stereo not given) | 32.8%
54 | COc1cc(CNCCn2cc(C)cn2)cc2c1OCCO2 | 17.8%
55 | Cc1nc(CN2CCCC(CCc3ccccc3C)C2)c[nH]1 (stereo not given) | 47.6%
56 | Cn1cc(C2CCCN2CCC(=O)N2CCc3sccc3C2)cn1 (stereo not given) | 19.2%
57 | c1cc(CNCc2ccnc(N3CCOCC3)c2)c2c(c1)OCCO2 | 9.48%
58 | CCOCC(O)CN1CCN(C(=O)c2ccc3c(c2)COC3)CC1 (stereo not given) | 29.7%
59 | CCCS(=O)(=O)N1CCC(NC(=O)c2ccc(C)s2)CC1 | -19.3%
60 | O=C(c1ccc[nH]1)N1CCc2c(cccc2S(=O)(=O)N2CCOCC2)C1 | 22.2%
61 | Cc1cc(N(C)Cc2ncc[nH]2)nc(-c2cccnc2)n1 | -18.5%
62 | O=S1(=O)C[C@@H]2[C@H](C1)N(Cc1cc(Cl)cc(Cl)c1)CCN2CCO | 30.7%
63 | Cc1oncc1C(=O)NCc1ccnc(OCC(F)(F)F)c1 | -6.15%
64 | CCOc1cc(C)nc(N2CCN(C(=O)c3cn[nH]c3CC)CC2)n1 | 44.1%
65 | c1ccc(-c2nnc(CN3CCCC3Cn3cncn3)o2)cc1 (stereo not given) | -41.6%
